In PubChem BioAssay (NCATS):
Where “and” joins values, the source holds several entries; their conditions need not be identical. Equal entries are not always repeated. Results filed as inconclusive are left out. Entries that show only a call come without a potency. Calls of active or inactive are those of the source. Unless noted, the call rests on the fitted dose curve; in most records, active means well fitted curve in the direction sought with a large enough effect; inconclusive means small, poorly fitted or top-dose-only effect, or another doubt; inactive means no such curve, though single readings can be large; an effect the other way counts as inactive or inconclusive.

Key:
[1] = molecular target: alpha-glucosidase (Oryza sativa, rice) (UniProt Q653V4); assay: Counterscreen for Glucocerebrosidase Inhibitors: qHTS Assay for Rice alpha-Glucosidase at pH 5.0 (AID 997)
Outline: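 Rice alpha-glucosidase (4 nM final) with 400 uM 4-methylumbelliferyl-alpha-D-glucopyranoside in citrate buffer pH 5.0, 20 min at room temperature, stopped at pH 10; fluorescence 365/440 nm, compounds 0.7 nM–77 uM, AC50 from Hill fits.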

[2] = Validation of Assay for Modulators of Lamin A Splicing (AID 1459; active means well fitted curve in the direction sought with a large enough effect in the signal ratio; the % refers to the signal ratio;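 further: cells exposed to compound for two days before reading; ratio rise marks activators and ratio drop marks inhibitors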)
Outline: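 Splicing correction read as GFP (500-530 nm) over DsRed2 (575-640 nm) object intensity after 48 h compound exposure of reporter HeLa S3 clones (600 cells/well, 2% FBS medium); ancitabine and cycloheximide titrations, 0.5% DMSO as vehicle.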

[3] = qHTS Assay for Lipid Storage Modulators (AID 1519; calls by dose curve); conditions: Drosophila S3 cells, BODIPY lipid droplet/cell ratio, laser cytometry, cells loaded with oleic acid
Outline: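 Cells seeded at 5,000 per well were treated with compounds over a concentration series and loaded with oleic acid (400 uM, as added). Lipid droplet fluorescence (488 nm excitation, 500-530 nm channel) was read by laser-scanning cytometry and normalized to 20 uM Triacsin C.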

[4] = molecular target: DNA repair nuclease/redox regulator APEX1 (Homo sapiens) (UniProt P27695); assay: qHTS Validation Assay for Inhibitors of the Human Apurinic/apyrimidinic Endonuclease 1 (APE1) (AID 1705; further: potency means the concentration at half of the fitted maximal effect;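 on activity change, negative = inhibition: TAMRA fluorescence gain over two minutes as APE1 cuts a quenched THF abasic duplex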)
DNA repair nuclease/redox regulator APEX1 (Homo sapiens), sequence (P27695 whole entry, looked up): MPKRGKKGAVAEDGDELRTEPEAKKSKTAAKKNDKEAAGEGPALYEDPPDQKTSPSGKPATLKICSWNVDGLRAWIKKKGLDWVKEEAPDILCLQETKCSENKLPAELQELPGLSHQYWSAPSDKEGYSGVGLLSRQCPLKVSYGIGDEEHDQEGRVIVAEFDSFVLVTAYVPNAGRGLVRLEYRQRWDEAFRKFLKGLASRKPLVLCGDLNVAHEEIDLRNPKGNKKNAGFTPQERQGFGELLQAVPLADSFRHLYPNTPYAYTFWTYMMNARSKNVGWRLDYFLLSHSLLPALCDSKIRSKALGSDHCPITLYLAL
Outline: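 Activity read as rising fluorescence (598 nm emission, 525 nm excitation) from incision of a TAMRA/BHQ-2 duplex carrying a THF abasic site (50 nM). Compound and enzyme sat 15 min at RT before substrate start; signal change between first and third 60-s reads.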

[5] = Counterscreen for APE1 Inhibitors: Fluorescent Dye Displacement Validation Assay (AID 1707); further: potency means the concentration at half of the fitted maximal effect
Outline: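 Thiazole Orange displacement from dsDNA: 250 nM ThO with 50 nM TAMRA-labelled abasic-site (tetrahydrofuran) duplex in 50 mM Tris-HCl pH7.5, 50mM NaCl, 2 mM MgCl2, 0.01% Tween-20. Loss of endpoint fluorescence (ex 480 nm, em 540 nm) flags DNA binders.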

[6] = molecular target: Endonuclease 4 (Escherichia coli (strain K12)) (UniProt P0A6C1); assay: Counterscreen for APE1 Inhibitors: qHTS Validation Assay for Inhibitors of Endonuclease IV (AID 1708); further: potency means the concentration at half of the fitted maximal effect
Outline: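 Concentration-response counterscreen run identically to the APE1 assay: 15 min room-temperature preincubation of 2 nM enzyme with compound, reaction started with 50 nM quenched abasic DNA, progress taken from kinetic fluorescence.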

[7] = qHTS for differential inhibitors of proliferation of Plasmodium falciparum line GB4 (AID 1816); conditions: Potency: Plasmodium falciparum GB4 proliferation inhibition;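 further: parasite growth measured after 72 h incubation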; further: potency means the concentration at half of the fitted maximal effect
[8] = qHTS for differential inhibitors of proliferation of Plasmodium falciparum line 3D7 (AID 1876); further: potency means the concentration at half of the fitted maximal effect
[9] = qHTS for differential inhibitors of proliferation of Plasmodium falciparum line 7G8 (AID 1815);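 further: parasite growth measured after three days of incubation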; further: potency means the concentration at half of the fitted maximal effect
[10] = measured here: cell count channel max response
[11] = measured here: lipid channel max response

Row | SMILES | outcome [1] | outcome [2] | activity change, negative = inhibition ([3]; at 25.7 µM (top of the series)) | activity change, negative = inhibition ([3]; at 57.5 µM (top of the series)) | max response [3, 10] | max response [3, 11] | Potency [4] | Potency [5] | Potency [6] | Potency [7] | Potency [8] | Potency [9]
1 | COc1ccc(C(=O)NCc2cccnc2)cc1C(=O)NCc1cccnc1 | inactive | inactive | 1.2% (inactive) | 1.17% (inactive) | -2.62% and -3.84% | -2.28% and -1.65% | inactive | inactive | inactive | inactive | inactive | –
2 | O=C(O)C1=CCNCC1 | inactive | inactive | – | 1.16% (inactive) and 3.31% (inactive) | -10.7% and 4.5% | -10.6% and 21.6% | inactive | inactive | inactive | inactive | inactive | inactive
3 | C[C@@H](NCCc1ccc(O)cc1)[C@@H](O)c1ccc(O)cc1 | – | inactive | – | 1.71% (inactive) | -16.7% | -23.8% | inactive | inactive | inactive | inactive | inactive | inactive
4 | C[C@H](O)C(=O)C1=Nc2c(nc(N)[nH]c2=O)NC1 | – | inactive | – | 3.44% (inactive) | 8.97% | 8.64% | inactive | inactive | inactive | inactive | inactive | inactive
5 | COc1cc(C(O)CO)ccc1O (stereo not drawn) | – | inactive | – | -0.467% (inactive) | -50.8% | -49.3% | inactive | inactive | inactive | inactive | inactive | inactive
7 | c1ccc(CN2CCC3(CCCc4ccccc43)CC2)cc1 | inactive | inactive | – | -2.7% (inactive) | -38% | -39.4% | inactive | inactive | inactive | 5.62 µM (active) | 10 µM (active) | 5.01 µM (active)
8 | N[C@@H](CCC(=O)N[C@H](CSN=O)C(=O)NCC(=O)O)C(=O)O | – | inactive | – | 0.446% (inactive) | -20.1% | -19.6% | inactive | inactive | inactive | inactive | inactive | inactive
9 | CCCCCC(O)CCCC(=O)O (stereo not drawn) | – | inactive | – | 0.833% (inactive) | -25.3% | -24.6% | inactive | inactive | inactive | inactive | inactive | inactive
10 | N[C@@H](CCCC(=O)O)C(=O)O | – | inactive | – | 0.27% (inactive) | -26.7% | -26.8% | inactive | inactive | inactive | inactive | inactive | inactive
11 | Nc1ccc(-c2nc3ccc(-c4nc5ccc(N)cc5[nH]4)cc3[nH]2)cc1 | inactive | inactive | – | -0.707% (inactive) | -29.1% | -26.6% | 28.2 µM (active) | 25.1 µM (active) | 22.4 µM (active) | 0.891 µM (active) | 0.355 µM (active) | 0.794 µM (active)
12 | CN1CCCC1CCOC(C)(c1ccccc1)c1ccc(Cl)cc1 (stereo not drawn) | – | inactive | – | 0.234% (inactive) | -30.3% | -27.1% | inactive | inactive | inactive | 5.62 µM (active) | 3.98 µM (active) | 5.01 µM (active)
13 | COc1cc(CC(=O)O)ccc1O | inactive | inactive | – | -0.731% (inactive) | 56.6% | 57.3% | inactive | inactive | inactive | inactive | inactive | inactive
14 | O=C(O)C1CCCNC1 (stereo not drawn) | – | inactive | – | 0.3% (inactive) | 0.529% | 0.762% | inactive | inactive | inactive | inactive | inactive | inactive
15 | CCSC(=N)N | inactive | inactive | – | 3.43% (inactive) and 3.42% (inactive) and 1.1% (inactive) | 11.3% and -10.8% and -6.69% | 15.2% and -3.11% and -5.48% | inactive | inactive | inactive | inactive | inactive | inactive
16 | NC1(C(=O)O)CCc2cc(C(=O)O)ccc21 (stereo not drawn) | – | inactive | – | -2.76% (inactive) | -17.6% | -22% | inactive | inactive | inactive | inactive | inactive | inactive
17 | CNc1cc(NS(=O)(=O)c2ccc(N)cc2)nc(NC)n1 | inactive | inactive | – | 0.422% (inactive) | -14.7% | -14.3% | inactive | inactive | – | inactive | inactive | inactive
18 | c1ccc(C2CN3CCSC3=N2)cc1 (stereo not drawn) | – | inactive | – | 7.49% (inactive) | 0.909% | 10.3% | inactive | inactive | – | – | inactive | inactive
19 | CC1CCN(CC[C@H]2CCCN2S(=O)(=O)c2cccc(O)c2)CC1 | – | inactive | – | 5.39% (inactive) and 1.08% (inactive) | 7.6% and -15.4% | 15.3% and -11.1% | inactive | inactive | inactive | 12.6 µM (active) | – | –
20 | Nc1nc2[nH]c(=O)cnc2c(=O)[nH]1 | inactive | inactive | – | 0.27% (inactive) | 60.5% | 55.1% | inactive | inactive | inactive | inactive | inactive | inactive
